# Data as given in ChEMBL document CHEMBL3433997, “St. Jude Leishmania screening dataset” (2016).
# Values joined by “and” are separate entries in the source; they are usually repeats but may differ in a detail not shown here. Identical values can stand only once.
# Target: Glucose transporter (Leishmania mexicana) (UniProt O61059)
# Assay: ST_JUDE_LEISH: Cytotoxicity at 2uM final concentration against transgenic Leishmania Mexicana promastigotes LmGT2 that are glucose transport deficient and complemented with the L. Mexicana glucose transporter 2. Activity is measured by DNA content using SYBR green in vitro
# Type: functional
row,Compound,inhibition
1,O=C(NC1CCN(Cc2ccccc2)CC1)c1cccc(Nc2nc(-c3ccccc3)cs2)c1,2.09%
2,CC(CCON1C(N)=NC(N)=NC1(C)C)c1ccc(Cl)cc1 (stereo not given),21%
3,Cc1cc(=NN=Cc2ccccn2)c2cc(C(F)(F)F)ccc2[nH]1,-1.17%
4,CCc1cccc(-n2c(=O)c3cccnc3n2CC(=O)NCc2ccccc2Cl)c1,4.33%
5,Cc1c(CNCCCNc2nc3cscc3[nH]2)sc(C(F)F)c1Br,2.43%
6,O=C(/C=C/c1ccc(Cl)c(Cl)c1)NCCCCCCN1CCCN(C(=O)Nc2ccc(Cl)c(Cl)c2)CC1,-2.06%
7,CC(C)(C)c1cc(NC(=O)c2ccc(Cl)c([N+](=O)[O-])c2)cc(C(C)(C)C)c1,6.21%
8,COc1ccc(O)c(C(=O)c2cc(C(=O)NC3CCCCC3)c(=O)n(C3CCCCC3)c2)c1,3.2%
9,COc1ccc(C2c3ccccc3-c3nc(N)nc(N)c3C2C)cc1 (stereo not given),0.31%
10,CC1CN(c2ccnc3ccc(Sc4ccc(Oc5ccccc5)cc4)cc23)CC(C)N1 (stereo not given),-0.77%
11,Cc1ccc2c(=O)n(C)c(=O)n(C)c2n1,1.62%
12,O=C1C(=Cc2cc(Cc3ccccc3)ccc2O)SC(=S)N1Cc1ccccc1,8.43%
13,COc1ccc(Nc2nc(NC3CCN(Cc4ccccc4)CC3)cc(-c3ccncc3)n2)cc1,0.86%
14,Cc1nc2c(c(O)c1Cl)-c1ccc(Oc3cccc(C(F)(F)F)c3)cc1C2=O,1.75% and 2.09%
15,CN(C)CCOc1cc(O)c2c(c1)OC(C)(C)C=C2c1cccs1,-0.34%
16,COc1c(C2CCN(CCCCNC(=O)c3oc(-c4ccc(Cl)cc4)cc3CO)CC2)ccc2c1CCCC2,3.08%
17,O=C1COC2(CN1C1CCN(Cc3ccc(O)cc3Cl)C1)c1ccccc1-c1ccccc12 (stereo not given),1.29%
18,CCc1cc(Cc2cnc(N)nc2N)cc(CC)c1OC,-1.28%
19,N#Cc1cncc(-c2nc3c(N4CCC(N5CCCC5)CC4)cccc3n2CCNCc2ccccc2)c1,3.98%
20,Cc1cc(-c2ccc(CNCc3ccc(F)cc3)cc2)ccc1S(=O)(=O)NCCN1CCCC1,-2.93%

row,Compound,inhibition
1,CO/C(=C\C=C\c1cc2cc(Cl)c(Cl)cc2[nH]1)C(=O)NCCCN1CCN(c2cccc(OCC(=O)Nc3ccccc3)c2)CC1,5.76%
2,CN(CCCCCN1CCC(NC(=O)Nc2ccc(Oc3ccccc3)cc2)C1)C(=O)/C=C/c1ccc(Cl)c(Cl)c1 (stereo not given),-1.12%
3,CCn1ncc2c(N3CCCC3=O)cc(C(=O)N[C@@H](Cc3ccccc3)[C@H](O)CNC(C)(C)c3cccc(C(F)(F)F)c3)cc21,5.42%
4,CC(C)N1CCN(C(=O)c2ccc(CNCCCN3CCN(c4cccc(Cl)c4Cl)CC3)o2)CC1,-1.3%
5,O=C(C=Cc1ccc(Cl)c(Cl)c1)NCCCCCN1CCC(CCNC(=O)c2cccc3ccccc23)CC1,2.03%
6,COc1ccc(-n2ccnc2SCC(=O)Nc2cc(C)ccc2C)c(OC)c1,0.53%
7,CC1(C)NC(N)=NC(=N)N1OCCOc1ccc(Cc2ccccc2)cc1,0.68%
8,CC(C)(O)CC(C)(C)c1cc(Cl)ccc1O,4.82%
9,CCCCCNc1nc(Nc2ccccc2C)nc2ccccc12,11%
10,CC(=O)Nc1cccc(C(=O)Nc2cccc(-c3ccc(-c4nc5cccc(C)c5[nH]4)s3)c2)c1,0.43%
11,COc1ccc2ncc(F)c([C@H](O)CN3CCC(NCc4ccc5c(c4)OCCO5)CC3)c2c1,1.28%
12,CCCCCN1C(=O)C(c2ccccc2)(c2ccccc2)N=C1N,4.92%
13,CS(=O)(=O)NCCCNCc1cccc(-c2ccc(-c3nc4ccccc4[nH]3)s2)c1,11%
14,COc1ccc(NC(=O)[C@H](CC(C)C)Nc2cc(C)nc(NCC3CCCCC3)n2)cc1,0.83%
15,Cc1cc(C=C2SC(=Nc3ccccc3)N(C3CCCC3)C2=O)c(C)n1-c1ccc(Cl)cc1,1.29%
16,COc1cc2c(cc1CCNCCCCNCCc1cc3c(cc1OC)CCCC3)CCCC2,106%
17,O=C(Nc1ccc(Cn2nc(Cl)c(N3CCNCC3)cc2=O)cc1)Nc1ccc(-c2ccccc2)cc1,11.4%
18,O=C(/C=C/c1c[nH]c2ccccc12)NCCCCCN1CCC(c2c[nH]c3ccccc23)CC1,1%
19,Cc1cccc2nc(-c3ccc(-c4cccc(CNCC5CCCO5)c4)s3)[nH]c12 (stereo not given),11.3%
20,COc1cc2nc(N(C)C)nc(Nc3ccc(OCc4ccccc4)cc3)c2cc1OC,-0.07%
